Screening results (PubChem)
Most compounds without a hit are left out; they make up all but 19% or so of the library.
HT1080NT lethal: kills 2HG-producing HT-1080-NT fibrosarcoma cells; 360,000 tested, 1.6% active; HT-1080-NT fibrosarcoma viability, CellTiter-Glo ATP luminescence, 48 h; Potency, µM (series often up to 46.1 µM), without a hit: top-dose activity, negative = less viability, actives largely listed as cytotoxic;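 note: NT is the 2HG producing partner of a matched IDH1 knockdown line; potency is the fitted concentration of half-maximal effect; 0% = DMSO-treated cells and -100% = media-only wells without cells; nearly all actives have a fitted effect of over 55% in size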
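750 cells/well, RPMI + 5% FBS; 2 h settle, compound pin-transfer, 48 h at 37 degrees C. CellTiter-Glo 10 min RT, luminescence. Normalized to DMSO and media-only wells.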
TDP1 cell CPT: growth inhibition of DT40 Tdp1-/-;hTDP1 cells with camptothecin (screen for TDP1 inhibitors). chicken DT40 Tdp1-/-;hTDP1 cells + 20 nM CPT, ATP luminescence, 48 h. Potency, µM (doses to about 46.2 µM), for the others: top-dose activity change, negative = growth inhibition, actives largely listed as inhibitors. 420,000 tested, 12% active. AID 686979; note: potency is the fitted concentration of half-maximal effect; nearly all actives have a fitted effect of over 55% in size
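Chicken DT40 Tdp1-/- cells complemented with human TDP1, 400 cells/well, exposed to compounds plus 20 nM camptothecin for at least 48 h at 37 C; viability read as ATP content by CellTiter-Glo luminescence.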
DT40 TDP1 no CPT: qHTS for Inhibitors of human tyrosyl-DNA phosphodiesterase 1 (TDP1): qHTS in cells in absence of CPT; 420,000 tested, 15% active; AID 686978, 2013; DT40 Tdp1-/- hTDP1 cells, no CPT, ATP luminescence, 48 h; Potency, µM (series often up to 46.2 µM), without a hit: top-dose activity change, negative = growth inhibition, most hits filed as inhibitors; note: potency is the fitted concentration of half-maximal effect; nearly all actives have a fitted effect of over 55% in size
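A cellular qHTS used chicken DT40 cells lacking endogenous Tdp1 but carrying stably transfected human TDP1. Compounds were applied without camptothecin, and cell growth kinetics were judged by ATP-dependent luminescence after ≥48 hr.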
HT1080 IDH1KD tx: kills HT-1080 cells with IDH1 knockdown. HT-1080 IDH1 knockdown viability, ATP luminescence, 48 h. Potency, µM (series often up to 46.1 µM), for the others: at the top dose activity, negative = toxicity, hits mostly cytotoxic. 360,000 tested, 2% active;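 note: potency is the fitted concentration of half-maximal effect; 0% = DMSO wells and -100% = cell-free medium wells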
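Using the IDH1-knockdown HT-1080 line run in the same batch and compound series as the NT line, viability after 48 h at 37 °C was determined by CellTiter-Glo luminescence and expressed as % activity.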
IL1B secr inh: blocks inflammasome-driven IL-1 beta release | 360,000 tested, 4.7% active | activity change, % at 57.5 µM | THP-1 LPS/ATP IL-1B secretion, AlphaLISA, 16 h; active compounds read low; in the data active = activity change below about -50%; inconclusive = mostly about -30% to -49%
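THP-1 cells pretreated 1 hr with compounds (up to 57.5 uM final), then stimulated with LPS (250 ng/mL final) plus ATP (1.25 mM final); secreted IL-1B measured by AlphaLISA after 16 hr, decreased signal indicating inhibition.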
* = called active by the depositor; ? = inconclusive; · = no result shown; [ ] = remark or other dose. Unless noted, calls come from the whole dose curve; as a rule, active = well fitted curve in the direction sought with a large enough effect; inconclusive = small, poorly fitted or top-dose-only effect, or another doubt; inactive = no such curve, though single readings can be large; an effect the other way counts as inactive or inconclusive. Unless noted, % is set by controls: 0 for no effect and ±100 for the full control effect.

SMILES	HT1080NT lethal	TDP1 cell CPT	DT40 TDP1 no CPT	HT1080 IDH1KD tx	IL1B secr inh
O=C(O)C1CCCN1S(=O)(=O)c1ccc2[nH]c(=O)c(=O)[nH]c2c1 (stereo unspecified)	1%	-11%	-11%	3%	6
COc1ccc(C2NC(=O)NC(c3ccccc3)=C2c2nc3ccccc3s2)cc1 (stereo unspecified)	?	14µM*	?	?	?
Cc1c(N2C(=O)C3C4C=CC(C4)C3C2=O)c(=O)n(-c2ccccc2)n1C (stereo unspecified)	0%	4%	0%	3%	10
CCCCCCCN1C(N(C)C)=NC[C@@H]1Cc1ccccc1	?	12µM*	9.2µM*	?	?
COc1cc(C2C(C#N)=C(N)Oc3c2ccc2ccccc32)ccc1OCC(=O)Nc1ccccc1C (stereo unspecified)	-11%	21µM*	26µM*	-8%	-2
COc1ccc(CNCC(=O)Nc2ccccc2-n2cccc2)cc1	?	8.2µM*	6.5µM*	?	11
COc1ccc(-c2nn(-c3ccccc3)cc2/C=N/Nc2ccc(S(N)(=O)=O)cc2[N+](=O)[O-])cc1OC	?	-26%	?	?	16
CN(C)c1cc[n+](CC(=O)Nc2c(Cl)cc(Cl)cc2Cl)cc1	-7%	7.3µM*	6.5µM*	-27%	-26
Cc1ccc(-c2[nH]c(-c3ccccc3)nc2SCC(=O)NCC2CCCO2)cc1 (stereo unspecified)	-7%	15µM*	23µM*	0%	-17
CCc1cccc2c(C(=O)C(NCCCOC)c3ccccc3)c[nH]c12 (stereo unspecified)	16µM*	?	?	?	-3
CCSc1nnc(NC(=O)c2cccc3ccccc23)s1	-5%	3%	-3%	-9%	-1
CN(C)CCNC(=O)c1ccc2c(=O)n(Cc3ccc(Cl)cc3)c(=S)[nH]c2c1	23µM*	21µM*	29µM*	?	-63*
COc1ccc(-c2c3c(=O)n(C)c(=O)n(C)c3cn2-c2cccc(N)c2)cc1	·	?	23µM*	·	·
OCCC1CN(Cc2ccc(Oc3ncccn3)cc2)CCN1C1CCCC1 (stereo unspecified)	0%	?	1%	1%	-16
CCCCNS(=O)(=O)c1ccc2nc(SCC(N)=O)[nH]c2c1	-13%	-10%	?	-3%	-2
CCOC(=O)N1CCN(c2nc(-c3cccs3)nc3ccccc23)CC1	-21%	23µM*	15µM*	-20%	?
NNc1nc(C(F)(F)F)nc2ccccc12	0%	3%	-6%	8%	30
CCS(=O)(=O)N1CCc2cc(C(=O)NCCc3ccccc3)ccc21	·	-9%	-20%	·	·
CC(Sc1n[nH]c(N)n1)C(=O)Nc1ccc(Cl)cn1 (stereo unspecified)	-5%	-8%	2%	-1%	13
COc1ccc(CNC(=O)c2cc3c(C)nc4ccccc4c3o2)c(OC)c1	-6%	16µM*	13µM*	?	45
CCCc1cc(=O)[nH]c(SCC(=O)N2CCc3ccccc3C2)n1	-1%	-2%	0%	2%	61
O=C(Nc1ccc2c(c1)OCCO2)C(c1cc2ccccc2o1)N1CCC(Cc2ccccc2)CC1 (stereo unspecified)	6%	?	?	3%	44
O=C(NC(c1ccc(-c2ccccc2)cc1)c1cnccn1)C1CCN(CCCOc2ccccc2)CC1 (stereo unspecified)	?	23µM*	13µM*	9.2µM*	-21
CCOC(=O)CC1CCCCN1C(=O)c1cc(COc2cccc3cnccc23)on1 (stereo unspecified)	23µM*	1.6µM*	3.7µM*	4.1µM*	-12
CC(=O)Nc1ccc(NC(=O)c2c(C)nn(-c3ccccc3)c2Cl)cc1C	16%	-3%	-10%	17%	-6
SMILES	HT1080NT lethal	TDP1 cell CPT	DT40 TDP1 no CPT	HT1080 IDH1KD tx	IL1B secr inh
Cc1cc(N2CCOCC2)nc2ccc(NC(=O)CCC(=O)N3CCN(c4ccccc4F)CC3)cc12	?	?	15µM*	-12%	7
O=C(Nc1ccccc1)c1nc[nH]c1C(=O)NCCCNC(=O)c1[nH]cnc1C(=O)Nc1ccccc1	4%	?	15µM*	7%	14
Cc1cc(C(=O)N2CCN(S(=O)(=O)c3ccccc3F)CC2)c(C)o1	1%	?	?	-3%	1
COC(=O)[C@]12CCCCC=C1N(Cc1ccccc1)C(=O)[C@H](CC(=O)NCC1CCCCC1)C2	3%	16µM*	?	8%	-8
O=C(CN1C(=O)C(=O)N(Cc2ccco2)C1=O)NC1CCCCC1	17%	5%	-3%	8%	4
Cc1cccc(-n2c(CCCN3C(=O)c4ccccc4C3=O)nc3ccccc3c2=O)n1	9%	-8%	-31%	10%	9
NC(=O)c1ccc(NC(=O)COC(=O)CCC(=O)c2ccc(Cl)cc2)cc1	6%	0%	6%	9%	10
COc1cccc(NC(=O)Nc2nnc(N3C(C)CCCC3C)s2)c1 (stereo unspecified)	3%	?	18µM*	11%	41
C/C=C/Cn1c(SCc2ccc(Cl)cc2)nc2c1c(=O)[nH]c(=O)n2C	?	18µM*	23µM*	?	18
Cc1ccc(S(=O)(=O)N2CCCCC2CCNC(=O)C(=O)NC2CCCC2)cc1 (stereo unspecified)	-7%	?	21µM*	-17%	7
Cc1ccc2[nH]c(=O)c(CN(Cc3ccccc3)Cc3nnnn3Cc3ccco3)cc2c1	·	8.9µM*	?	·	·
Cc1ccc(S(=O)(=O)Nc2ccc(Nc3nccn4c(-c5ccc6ccccc6c5)cnc34)cc2)cc1	-24%	?	?	-1%	-7
O=C(Nc1ccc(Oc2cccnc2)cc1)c1cccc([N+](=O)[O-])c1	2%	?	?	4%	-56*
O=c1cc(-c2ccccc2)[nH]n1-c1nc2ccccc2[nH]1	11µM*	?	?	13µM*	13
CC(C)(C)C(=O)NC(=S)N1CCc2ccccc21	1%	-6%	-27%	1%	12
CCOC(=O)Cc1cnc(NC(=O)NC(C(=O)OCC)(c2ccccc2)C(F)(F)F)s1 (stereo unspecified)	-1%	2%	-1%	-4%	-19
CCn1cc2nc(SCc3cccc(C)c3)n(CCc3ccccc3)c(=O)c2n1	·	23µM*	?	·	·
O=C(NCCc1nc2ccccc2[nH]1)c1ccc(Br)o1	19%	1%	-7%	19%	-23
COC(=O)C1=C(C)NC(=O)NC1c1cn(-c2ccccc2)nc1-c1cccs1 (stereo unspecified)	-7%	?	-14%	-16%	-8
CCCCN(CCCC)C1=Nc2ccccc2N/C1=C(/C#N)C(=O)OCC	4%	21µM*	21µM*	-6%	-7
COc1cc(CNCCNC(=O)c2nonc2N)ccc1OCc1ccc(Cl)nc1	-6%	?	?	0%	-14
